# Test results reported in the supplement of paper PMC10037445.
# The full ranking holds about 2,900 compounds; the median of “NF-kB SEAP reporter activity, fold change vs agonist alone” is about 0.99, and the highest 2% start at about 2.6. Shown is part of a subset that was picked to be rich in the highest values.
# Columns and labels:
# RAW-Dual [1] = test: NF-kB SEAP reporter activity, fold change vs agonist alone; cytotoxicity flag (confluency mask): not cytotoxic; higher = enhanced NF-kB activity
# Summary of the method: (§1)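 After 50 nL of library stock was delivered by pin tool to RAW-Dual macrophages (50,000 cells/well, DMEM, 384-well plates), a PRR agonist was added 1 h later and the plates were kept at 37 °C, 5% CO2. Twenty hours later, IRF was read from supernatant by QuantiLuc luminescence and NF-κB by QuantiBlue absorbance at 620 nm. Reporter activity is stated as fold change over agonist-alone wells. Wells with IncuCyte confluency under 70% of agonist controls in both mask sets were counted as cytotoxic.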
# RAW-Dual [2] = test: NF-kB SEAP reporter activity, fold change vs agonist alone; cytotoxicity flag (confluency mask): cytotoxic (confluency <70% of control); higher = enhanced NF-kB activity
# Summary of the method: as §1
# RAW-Dual [3] = test: NF-kB SEAP reporter activity, fold change vs agonist alone; higher = enhanced NF-kB activity
# Summary of the method: as §1
# [4] = agonist: ODN 1826 (TLR9) 0.5 ug/mL
# [5] = agonist: Pam2CSK4 (TLR2/6) 0.1 ug/mL
# [6] = agonist: Pam3CSK4 (TLR2/1) 0.1 ug/mL
# [7] = library stock concentration (final ~1000-fold dilution): 10 mM, cytotoxicity flag (confluency mask): not cytotoxic, agonist: Imiquimod (TLR7) […]
# [8] = library stock concentration (final ~1000-fold dilution): 10 mM, cytotoxicity flag (confluency mask): not cytotoxic, agonist: MPLA (TLR4) […]
structure (smiles),measurement,setting,value
CC(C(=O)O)c1ccc(C(=O)c2cccs2)cc1 (stereo not drawn) (library stock concentration (final ~1000-fold dilution): 10 mM),NF-kB SEAP reporter activity,RAW-Dual [1]; agonist: LPS (TLR4) 0.1 ug/mL,1.19
same,NF-kB SEAP reporter activity,RAW-Dual [1]; [4],0.999
same,NF-kB SEAP reporter activity,RAW-Dual [1]; [5],1.06
same,NF-kB SEAP reporter activity,RAW-Dual [1]; [6],1.07
COC(=O)Nc1nc2ccc(C(=O)c3cccs3)cc2[nH]1 (library stock concentration (final ~1000-fold dilution): 10 mM),NF-kB SEAP reporter activity,RAW-Dual [2]; agonist: LPS (TLR4) 0.1 ug/mL,2.52
same,NF-kB SEAP reporter activity,RAW-Dual [2]; [4],3.14
same,NF-kB SEAP reporter activity,RAW-Dual [2]; [5],1.85
same,NF-kB SEAP reporter activity,RAW-Dual [2]; [6],1.76
CCCS(=O)c1ccc2nc(NC(=O)OC)[nH]c2c1 (stereo not drawn) (library stock concentration (final ~1000-fold dilution): 10 mM),NF-kB SEAP reporter activity,RAW-Dual [1]; agonist: LPS (TLR4) 0.1 ug/mL,1.06
same,NF-kB SEAP reporter activity,RAW-Dual [1]; [4],0.948
same,NF-kB SEAP reporter activity,RAW-Dual [1]; [5],1.05
same,NF-kB SEAP reporter activity,RAW-Dual [1]; [6],1.09
CC(C(=O)O)c1ccc(C(=O)c2cccs2)cc1 (stereo not drawn),NF-kB SEAP reporter activity,RAW-Dual [3]; [7],0.601
same,NF-kB SEAP reporter activity,RAW-Dual [3]; [8],0.825
COC(=O)Nc1nc2ccc(C(=O)c3cccs3)cc2[nH]1,NF-kB SEAP reporter activity,"RAW-Dual [3]; library stock concentration (final ~1000-fold dilution): 10 mM, cytotoxicity flag (confluency mask): cytotoxic (confluency <70% of control), agonist: Imiquimod (TLR7) […]",2.68
same,NF-kB SEAP reporter activity,"RAW-Dual [3]; library stock concentration (final ~1000-fold dilution): 10 mM, cytotoxicity flag (confluency mask): cytotoxic (confluency <70% of control), agonist: MPLA (TLR4) […]",2.1
CCCS(=O)c1ccc2nc(NC(=O)OC)[nH]c2c1 (stereo not drawn),NF-kB SEAP reporter activity,RAW-Dual [3]; [7],1.04
same,NF-kB SEAP reporter activity,RAW-Dual [3]; [8],0.808
CCCS(=O)(=O)NC1CC(N(C)c2ncnc3[nH]ccc23)C1 (stereo not drawn) (library stock concentration (final ~1000-fold dilution): 10 mM),NF-kB SEAP reporter activity,RAW-Dual [1]; agonist: LPS (TLR4) 0.1 ug/mL,0.584
same,NF-kB SEAP reporter activity,RAW-Dual [1]; [4],0.746
same,NF-kB SEAP reporter activity,RAW-Dual [1]; [5],0.786
same,NF-kB SEAP reporter activity,RAW-Dual [1]; [6],0.875
CCCS(=O)(=O)NC1CC(N(C)c2ncnc3[nH]ccc23)C1 (stereo not drawn),NF-kB SEAP reporter activity,RAW-Dual [3]; [7],0.73
same,NF-kB SEAP reporter activity,RAW-Dual [3]; [8],0.764
Cl.O=C1c2cccc3c2C(CCC3)CN1C1CN2CCC1CC2 (stereo not drawn) (library stock concentration (final ~1000-fold dilution): 10 mM water),NF-kB SEAP reporter activity,RAW-Dual [1]; agonist: LPS (TLR4) 0.1 ug/mL,0.985
same,NF-kB SEAP reporter activity,RAW-Dual [1]; [4],0.593
same,NF-kB SEAP reporter activity,RAW-Dual [1]; [5],0.966
same,NF-kB SEAP reporter activity,RAW-Dual [1]; [6],0.917
Cl.O=C1c2cccc3c2C(CCC3)CN1C1CN2CCC1CC2 (stereo not drawn),NF-kB SEAP reporter activity,"RAW-Dual [3]; library stock concentration (final ~1000-fold dilution): 10 mM water, cytotoxicity flag (confluency mask): not cytotoxic, agonist: Imiquimod (TLR7) […]",0.577
same,NF-kB SEAP reporter activity,"RAW-Dual [3]; library stock concentration (final ~1000-fold dilution): 10 mM water, cytotoxicity flag (confluency mask): not cytotoxic, agonist: MPLA (TLR4) […]",0.711
CCN(CC)CCNC(=O)c1c(C)[nH]c(/C=C2\C(=O)Nc3ccc(F)cc32)c1C.O=C(O)CC(O)C(=O)O,NF-kB SEAP reporter activity,RAW-Dual [3]; [7],0.892
same,NF-kB SEAP reporter activity,RAW-Dual [3]; [8],0.292
CCN(CC)CCNC(=O)c1c(C)[nH]c(/C=C2\C(=O)Nc3ccc(F)cc32)c1C.O=C(O)CC(O)C(=O)O (library stock concentration (final ~1000-fold dilution): 10 mM),NF-kB SEAP reporter activity,RAW-Dual [1]; agonist: LPS (TLR4) 0.1 ug/mL,0.295
same,NF-kB SEAP reporter activity,RAW-Dual [1]; [4],0.21
same,NF-kB SEAP reporter activity,RAW-Dual [1]; [5],0.27
same,NF-kB SEAP reporter activity,RAW-Dual [1]; [6],0.317
Cc1nn(CC(F)(F)F)cc1Nc1ncc(Br)c(NCc2ccc(S(N)(=O)=O)cc2)n1,NF-kB SEAP reporter activity,RAW-Dual [3]; [7],1.38
same,NF-kB SEAP reporter activity,RAW-Dual [3]; [8],1.33
Cc1nn(CC(F)(F)F)cc1Nc1ncc(Br)c(NCc2ccc(S(N)(=O)=O)cc2)n1 (library stock concentration (final ~1000-fold dilution): 10 mM),NF-kB SEAP reporter activity,RAW-Dual [1]; agonist: LPS (TLR4) 0.1 ug/mL,0.744
same,NF-kB SEAP reporter activity,RAW-Dual [1]; [4],1.28
same,NF-kB SEAP reporter activity,RAW-Dual [1]; [5],1.17
same,NF-kB SEAP reporter activity,RAW-Dual [1]; [6],1.54
CSCC(N)C(=O)O (stereo not drawn),NF-kB SEAP reporter activity,RAW-Dual [3]; [7],0.816
same,NF-kB SEAP reporter activity,RAW-Dual [3]; [8],0.97
CSCC(N)C(=O)O (stereo not drawn) (library stock concentration (final ~1000-fold dilution): 10 mM),NF-kB SEAP reporter activity,RAW-Dual [1]; agonist: LPS (TLR4) 0.1 ug/mL,1.3
same,NF-kB SEAP reporter activity,RAW-Dual [1]; [4],1.03
same,NF-kB SEAP reporter activity,RAW-Dual [1]; [5],1.12
same,NF-kB SEAP reporter activity,RAW-Dual [1]; [6],1.08
